HCV inhibitor = blocks hepatitis C virus | Huh7.5.1 HCVcc-Cre infection, luciferase reporter, 44 h | Potency, µM (titrated, usually from 41.8 µM), for inactives: top-dose activity change, negative = inhibition, usual class: inhibitors | actives 3.4% (n = 340,000); active = well fitted inhibition curve with a large enough effect; inconclusive = small, poorly fitted or top-dose-only effect, or another doubt; inactive = no such curve, though single readings can be large or run the other way; note: potency is the fitted concentration of half-maximal effect
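Seed cells (1,000/well) for 4 h; treat with compound and infect with HCVcc-Cre, moi about 0.5. Incubate 44 h, then detect luciferase activity.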
Vaccinia mCherry = vaccinia inhibition (mCherry reporter); Vaccinia virus mCherry reporter infection, fluorescence; Potency, µM (highest dose often 36.5 µM), for inactives: at the highest dose activity change, negative = inhibition, most hits filed as inhibitors; actives 0.63% (n = 310,000); calls by dose curve; tested in A549 cells; note: potency is the fitted concentration of half-maximal effect; nearly all actives have a fitted effect of over 35% in size
VACV Venus inh = inhibitors of vaccinia virus (Venus reporter) | Vaccinia virus Venus reporter expression, fluorescence | Potency, µM (titrated, usually from 36.5 µM), for the others: at the top dose activity change, negative = inhibition, hits mostly inhibitors | actives 0.46% (n = 330,000) | AID 720580; calls by dose curve; tested in A549 cells; note: potency is the fitted concentration of half-maximal effect; nearly all actives have a fitted effect of over 30% in size
HCMV antiviral = human cytomegalovirus inhibition; actives 4.5% (n = 410,000); activity change, negative = inhibition, % at 57.5 µM; HFF cells, HCMV-luciferase reporter, 72 h; stronger effect = lower value; in the data active = activity change below about -60%; inconclusive = no clear call, values can overlap the other calls; inactive = above about -39%
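Cell-based, HFFs, 1000 cells/well, 16 h 37C; cpds in DMSO + HCMV-luc, MOI 1 PFU/cell; 72 h 37C; OneGlo luminescence after 5 min RT; norm. to buffer vs Salinomycin 10uM.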
Marburg entry inh = blocks Marburg virus binding to or entry into cells | Marburg virus pseudotyped entry inhibition, cell reporter | Potency, µM (titrated, usually from 37.8 µM), for the others: at the top dose activity change, negative = inhibition, most hits filed as inhibitors | actives 1.8% (n = 300,000) | AID 540276; calls by dose curve; tested in HEK293 cells; note: potency is the fitted concentration of half-maximal effect
Lassa entry inh = Lassa virus entry inhibition; Lassa virus pseudotype entry inhibition, cell reporter; Potency, µM (doses to about 37.9 µM), for inactives: top-dose activity change, negative = inhibition, hits mostly inhibitors; actives 1.2% (n = 300,000); calls by dose curve; tested in HEK293 cells; note: potency is the fitted concentration of half-maximal effect; nearly all actives have a fitted effect of over 50% in size
* hit, by the source's call; i = inactive; ? = inconclusive; . = not tested or not shown; [ ] = another dose, or the depositor's remark. Shown are actives, neighbours in structure and some others; about 7.8% of the full set was active somewhere. % is set by controls: 0 for no effect and ±100 for the full control effect.

SMILES | HCV inhibitor | Vaccinia mCherry | VACV Venus inh | HCMV antiviral | Marburg entry inh | Lassa entry inh
O=C(CN1C(=O)CCc2cc(Br)ccc21)Nc1ccc(OC(F)(F)F)cc1 | . | 0.7% | -4.2% | 11.3 | . | -5.6%[46.1 µM]
COc1ccc(Cc2nc3ccc(C(=O)N4CCN(C)C(C)C4)cc3o2)cc1OC (stereo not drawn) | ? | ? | -18.8% | -63.9* | ? | ?
CN(C)c1cccc(Nc2nccc3[nH]c(-c4ccsc4)cc23)c1 | . | . | . | -8.2 | . | .
COc1ccc(Br)cc1C(=O)Nc1cccc2ncccc12 | 10µM* | . | . | -39.2 | ? | 17.4%
COc1cc2oc(=O)c(CC(=O)NCc3ccc(OC)c(OC)c3)c(C)c2cc1Cl | . | 3.8% | 2.1% | 19.4 | 15.0%[46.1 µM] | 8.0%[46.1 µM]
Cc1cccc(-c2nc(CSCC(=O)N3CCN(c4cccc(C)c4C)CC3)c(C)o2)c1 | . | -7.6% | -9.5% | -64.9* | . | 7.1%[46.1 µM]
CC(=O)C1=C(c2ccccc2)NC(=O)NC1c1ccccc1 (stereo not drawn) | 14.2% | . | . | -32.3 | . | .
NCC1OC(O[C@H]2[C@H](O)[C@@H](OC3C(O)C(N)CC(N)C3OC3OC(CO)C(O)C(O)C3N)O[C@@H]2CO)C(N)C(O)C1O (stereo partly drawn) | . | . | . | . | 11.1% | 20.7%
CC(C)[C@@H]1Cc2c(C#N)c(N)n(C)c(=S)c2CO1 | . | . | . | . | 3.2% | .
Cc1ccc(-c2nnc(Nc3ccc4c(c3)OCO4)c3ccccc23)cc1S(=O)(=O)NCCO | -12.4% | ? | ? | -93.8* | -14.8% | -15.7%
COC(=O)c1ccc2c(c1)N(CC(=O)Nc1ccc(C)cc1Cl)C(=O)c1ccccc1S2 | . | -16.9% | -6.9% | 18.1 | . | ?
CCOc1ccc(CNC(=O)c2cc3c(s2)-c2ccccc2OC3)cc1 | . | -2.8% | 1.6% | -10.8 | 12.4%[46.1 µM] | .
Brc1ccc(-c2cn3ccccc3n2)cc1 | -12.7% | -0.2% | 3.2% | 68.1 | ? | 2.82µM*
CCc1nc2ccc(C(=O)N3CCN(c4ccc([N+](=O)[O-])cc4)CC3)cc2nc1CC | 12.6µM* | . | . | ? | . | .
CCCCCSc1cc(OC)c(CCN(C)C)cc1OC | ? | . | ? | -36.6 | ? | ?
Cc1ccccc1CN(c1ccc(C(=O)NCCC2=CCCCC2)cc1)S(C)(=O)=O | -0.1% | . | . | -2.8 | ? | 16.4µM*
COc1ccc(/C=C2\Cc3ccccc3C2=O)cc1OC | -14.9% | -9.5% | -18.0% | ? | . | .
Cc1nn(C)c(C)c1N1C(=O)c2cccc3c(Br)ccc(c23)C1=O | ? | i | 8.9% | -73.7* | -27.3% | -17.6%
CC(=O)c1ccc(NC2=NS(=O)(=O)c3ccccc32)cc1 | . | -10.2% | -8.9% | 32.0 | ? | ?
CCCCN1C(=O)c2[nH]nc(-c3ccccc3O)c2C1c1ccc(OCc2ccccc2)cc1 (stereo not drawn) | . | -2.8% | -4.9% | -108.0* | ? | ?
CN(C)c1ccc(NC(=O)CN2CCC(O)(c3ccccc3)CC2)cc1 | -5.1% | 5.4% | 12.6% | -36.6 | -5.5%[46.1 µM] | -21.4%
Cc1ccccc1-c1noc(-c2ccc(O)cc2)n1 | 14.1µM* | i | -18.6% | -16.5 | ? | ?
CCCCCSc1cc(O)c(C(CNC)C(C)C)cc1OC (stereo not drawn) | ? | -23.9% | -9.6% | -4.2 | 18.4µM* | ?
CN1CCOc2cc(S(=O)(=O)N3CCN(c4nc(-c5cccs5)nc5ccccc45)CC3)ccc21 | . | i | -18.5% | . | . | .
Cc1ccc(NC(=O)c2ccc(NC(=O)c3ccccc3)cc2)cc1C | . | ? | 10µM* | ? | ? | ?
SMILES | HCV inhibitor | Vaccinia mCherry | VACV Venus inh | HCMV antiviral | Marburg entry inh | Lassa entry inh
CN(C(=O)c1ccccc1)c1nc2ccccc2s1 | -17.1% | . | -24.6% | 64.4 | 8.91µM* | ?
C=C(C)CSc1nc2sc3c(c2c(=O)n1CCCC)CCCC3 | . | -1.4% | 4.1% | 20.0 | . | -16.3%[46.1 µM]
CCOc1ccc(NC(=O)CN(C)S(=O)(=O)c2ccc3c(c2)c(=O)n(C)c(=O)n3C)cc1 | . | -10.5% | -16.6% | -18.2 | -24.8%[46.1 µM] | 0.2%[46.1 µM]
CCn1c2ccccc2c2cc(NC(=O)c3cc(C)on3)ccc21 | 14.1µM* | -28.0% | ? | -31.9 | ? | ?
Oc1ccc(Nc2nc(N3CCCC3)c3ccccc3n2)cc1 | ? | ? | 8.91µM* | -65.9* | 11.2µM* | ?
CSc1nc2sc3c(c2c(=O)n1-c1ccccc1)CCC(C(C)(C)C)C3 (stereo not drawn) | . | -0.6% | 4.4% | -25.4 | -1.6%[46.1 µM] | 11.4%[46.1 µM]
Cc1ccc(Cn2c(C)c(CNCC(C)c3ccccc3)c(C(=O)O)c2C)cc1 (stereo not drawn) | . | -9.3% | 0.7% | -18.3 | 9.2%[46.1 µM] | 18.9%[46.1 µM]
CCc1cc(C(=O)NCC2Cc3cc(C)cc(-c4cc(C(C)=O)ccc4F)c3O2)n(C)n1 (stereo not drawn) | . | -25.8% | -23.3% | . | . | .
CN(Cc1ccccc1)C(=O)CSc1nc2ccsc2c(=O)n1-c1ccc(F)cc1 | . | -3.1% | -7.7% | ? | . | -3.2%[46.1 µM]
O=C(CCS(=O)(=O)c1ccc(Cl)cc1)Nc1nnc(-c2ccco2)o1 | ? | 10µM* | ? | -30.9 | ? | ?
C=CCNC(=O)CN1C(=O)NC(C)(c2ccc(OC)cc2)C1=O (stereo not drawn) | 12.4% | 32.1% | -2.9% | -98.9* | 4.3%[46.1 µM] | 23.2%
Cn1cccc1C(=O)OCC(=O)Nc1ccc2c(c1)OCCO2 | -7.4% | -6.3% | -7.1% | 132.0 | 6.31µM* | 7.08µM*
CCN(CC)C(c1ccc(F)cc1)c1nnnn1C1CCCCC1 (stereo not drawn) | 11.0% | . | . | -11.0 | 4.1% | 2.1%
CN(Cc1ccc(Cl)c(Cl)c1)C(=O)c1ccccc1SCC(=O)N1CCCC1 | -18.7% | -9.3% | -10.9% | -98.6* | -16.5%[46.1 µM] | -11.9%
CCOC(=O)Cc1nnc(Nc2cc(C)ccc2C)c2ccccc12 | -3.0% | -11.1% | -14.2% | -60.3* | 1.2%[46.1 µM] | -1.2%[46.1 µM]
CCC1(C)NC(=O)N(/N=C/c2ccc(C)s2)C1=O (stereo not drawn) | -3.2% | . | . | -98.3* | . | .
COc1ccc(OC)c(-c2noc(CSc3nnc(Cc4ccccc4)n3-c3cccc(C)c3)n2)c1 | . | -13.1% | -9.0% | -7.2 | -8.6%[46.1 µM] | ?
Cc1ccc(C)c(N2CCN(S(=O)(=O)c3c(C)noc3/C=C/N(C)C)CC2)c1 | ? | . | -14.4% | -10.4 | 12.6µM* | ?
CC12CC[C@H]3[C@@H](CCC4(O)C[C@H](O)CCC34/C=N/NC(=O)c3ccccc3Cl)C1(O)CCC2C1=CC(=O)OC1 (stereo partly drawn) | 7.7% | . | . | -31.6 | . | .
Clc1ccc(-c2c[n+](Cc3ccc(Cl)c(Cl)c3)c3n2CCC3)cc1 | 4.3% | . | . | . | . | .
CNc1c(NC(=O)c2cc(OC)cc(OC)c2)c(=O)oc2ccccc12 | . | -11.7% | -1.1% | 11.5 | -18.1%[46.1 µM] | -23.3%[46.1 µM]
CCC1=NN(C(=O)c2ccccc2Br)C(O)(c2ccc(Br)cc2)C1 (stereo not drawn) | -8.9% | ? | -28.8% | 8.0 | . | .

From PubChem
